# Measurements taken from PubChem BioAssay (NCI).
# Values joined by “and” are separate entries in the source; they are usually repeats but may differ in a detail not shown here. Equal entries are not always repeated. This is part of a sample that, as a whole, favours compounds with a hit. Of some 79,000 tested, about 15% had one in any assay. A number with no mark means an inactive call. Active and inactive are the calls of the source. Rule as the data show it: active = growth inhibition above about 70%; inactive = the rest.
# Test: NCI Yeast Anticancer Drug Screen. Data for the sgs1 mgt1 strain (AID 161);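 also: 0% = growth of cultures given vehicle only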
# Conditions: S. cerevisiae sgs1 mgt1 strain, at 50.0 µM (retest, dose inferred, filed as 5.0), active compounds read high
# Outline: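 Mutant yeast exposed to compound; growth scored against vehicle-only wells.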
row,Structure (SMILES),growth inhibition
1,c1ccc2c(NCCCCCCCCNc3c4ccccc4nc4ccccc34)c3ccccc3nc2c1,90% (active)
2,CN(Cc1ccccc1)CC(O)c1ccc(Cl)cc1 (stereo unspecified),44%
3,Br[C](Br)(Br)[Hg][c]1ccccc1,99% (active)
4,Cc1cc(N=Nc2ccccc2C)ccc1N,99% (active) and 96% (active)
5,C/C(=N\N=C(/[Se])N1CC2CCC(CC2)C1)c1ccccn1,73% (active)
6,CCCCCCCCCC[Se]C#N,99% (active)
7,CNCC(O)c1ccc(O)c(O)c1.[Pt].c1ccc([PH+](c2ccccc2)c2ccccc2)cc1.c1ccc([PH+](c2ccccc2)c2ccccc2)cc1,-7%
8,CCN(CC)CC.CCOc1ccc(NC(=O)N=C=[N-])cc1.[CH-]1CCCCC1.[CH-]1CCCCC1.[CH-]1CCCCC1.[Cl-].[Sn+4],99% (active)
9,Cc1cc(N(C)C)c2ccccc2[n+]1CCCCCCCCCC[n+]1c(C)cc(N(C)C)c2ccccc21,99% (active)
10,CCC[CH2][Sn]1([CH2]CCC)[O]CC(CN2CCCC2)[O]1 (stereo unspecified),97% (active)
11,N#Cc1ccc([Se]c2ccccc2)cc1,67%
12,O=c1ssc(Cl)c1Cl,100% (active)
13,Nc1nc(N)c(-c2ccc(Cl)c(Cl)c2)c(CP(Cl)(Cl)(Cl)Br)n1,82% (active)
14,Cc1ccc(P(c2ccc(C)cc2)c2ccc(C)cc2)cc1,43%
15,O=C(O)c1ccccc1[Se][Se]c1ccccc1C(=O)O,67%
16,CC1CC(C)CC(C)C(O)/C(C#N)=C/C=C/CC(C2CCCC2C(=O)O)OC(=O)CC(O)C(C)C1 (stereo unspecified),2%
